Eleven molecules from ChEMBL document CHEMBL3988442, “University of Dundee, Small-Polar-MMV Screening Library” (2021) can be followed below.

Holding throughout (set-up): scale not given: direction of the effect not stated beside the values
The target of experiment [1] is Protein translocase subunit SecA (Escherichia coli (strain K12)) (UniProt P10408). The experiment can be described thus: Assay to Identify E. coli SecA ATPase Inhibitors. The experiment is classed as functional. Conditions: 30 µM.
Chain of Protein translocase subunit SecA (Escherichia coli (strain K12)) (P10408 whole entry): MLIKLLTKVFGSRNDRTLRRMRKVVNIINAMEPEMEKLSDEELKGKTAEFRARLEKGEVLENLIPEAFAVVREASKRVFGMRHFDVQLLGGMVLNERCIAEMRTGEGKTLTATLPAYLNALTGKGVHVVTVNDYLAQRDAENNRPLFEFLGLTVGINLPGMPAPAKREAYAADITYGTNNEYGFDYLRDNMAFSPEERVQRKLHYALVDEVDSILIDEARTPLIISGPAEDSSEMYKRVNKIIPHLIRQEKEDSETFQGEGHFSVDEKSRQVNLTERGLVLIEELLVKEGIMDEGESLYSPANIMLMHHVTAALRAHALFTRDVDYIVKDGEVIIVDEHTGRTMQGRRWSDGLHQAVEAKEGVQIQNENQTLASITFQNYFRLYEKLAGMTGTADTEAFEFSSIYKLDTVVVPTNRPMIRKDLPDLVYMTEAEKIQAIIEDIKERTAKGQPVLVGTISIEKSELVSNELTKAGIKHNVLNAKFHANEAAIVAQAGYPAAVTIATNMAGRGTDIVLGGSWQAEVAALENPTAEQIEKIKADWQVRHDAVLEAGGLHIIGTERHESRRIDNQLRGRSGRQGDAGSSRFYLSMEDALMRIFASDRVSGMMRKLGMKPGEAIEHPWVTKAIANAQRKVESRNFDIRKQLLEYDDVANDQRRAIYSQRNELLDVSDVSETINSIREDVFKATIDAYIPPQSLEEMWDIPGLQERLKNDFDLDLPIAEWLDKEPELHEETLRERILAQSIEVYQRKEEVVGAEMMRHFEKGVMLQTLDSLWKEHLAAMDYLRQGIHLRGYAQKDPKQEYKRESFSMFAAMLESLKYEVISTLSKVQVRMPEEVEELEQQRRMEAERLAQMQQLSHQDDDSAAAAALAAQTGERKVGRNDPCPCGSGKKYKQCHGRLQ
Experiment [2] concerns the target T1, Ubiquitin-activating enzyme e1, putative (Leishmania donovani (strain BPK282A1)) (UniProt E9BSI1).
T1 sequence (whole entry): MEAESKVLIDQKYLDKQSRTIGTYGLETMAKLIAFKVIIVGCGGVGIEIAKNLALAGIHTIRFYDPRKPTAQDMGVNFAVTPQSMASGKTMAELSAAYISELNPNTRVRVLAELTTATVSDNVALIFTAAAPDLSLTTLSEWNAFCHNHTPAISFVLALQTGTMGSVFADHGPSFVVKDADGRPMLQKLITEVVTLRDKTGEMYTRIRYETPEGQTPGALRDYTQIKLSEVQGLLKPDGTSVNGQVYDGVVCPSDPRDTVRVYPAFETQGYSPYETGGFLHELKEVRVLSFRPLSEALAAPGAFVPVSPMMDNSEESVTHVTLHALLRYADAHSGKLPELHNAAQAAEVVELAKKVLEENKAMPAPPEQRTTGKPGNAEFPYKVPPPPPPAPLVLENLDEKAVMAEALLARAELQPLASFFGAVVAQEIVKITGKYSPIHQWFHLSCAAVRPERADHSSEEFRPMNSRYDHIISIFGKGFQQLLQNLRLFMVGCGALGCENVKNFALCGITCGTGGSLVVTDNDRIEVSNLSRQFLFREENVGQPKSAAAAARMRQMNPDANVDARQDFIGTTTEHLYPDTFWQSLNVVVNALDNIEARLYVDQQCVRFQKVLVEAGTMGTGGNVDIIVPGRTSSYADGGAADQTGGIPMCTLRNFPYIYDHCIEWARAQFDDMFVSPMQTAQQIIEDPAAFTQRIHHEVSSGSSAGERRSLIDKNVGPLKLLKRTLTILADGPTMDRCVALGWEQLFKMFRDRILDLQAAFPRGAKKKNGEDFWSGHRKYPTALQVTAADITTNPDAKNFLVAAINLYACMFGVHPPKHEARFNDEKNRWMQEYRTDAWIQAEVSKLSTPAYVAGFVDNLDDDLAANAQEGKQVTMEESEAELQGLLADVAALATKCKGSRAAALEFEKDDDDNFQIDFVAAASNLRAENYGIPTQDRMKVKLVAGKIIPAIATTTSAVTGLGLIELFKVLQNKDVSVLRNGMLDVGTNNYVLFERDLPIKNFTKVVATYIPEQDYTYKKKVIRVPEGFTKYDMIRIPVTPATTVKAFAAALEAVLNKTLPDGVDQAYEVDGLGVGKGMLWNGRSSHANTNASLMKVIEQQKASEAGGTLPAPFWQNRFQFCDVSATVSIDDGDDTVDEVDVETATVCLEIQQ
The experiment can be described thus: Leishmania donovani Ubiquitin Activating Enzyme (LdE1). The experiment is classed as functional. The following applies: 30 µM.

In experiment [3] the target is AMP-activated protein kinase, AMPK (Homo sapiens) (UniProt P54646+O43741+P54619+Q9UGJ0+Q9Y478+Q13131+Q9UGI9). The experiment can be described thus: AMP-dependent Kinase enzyme assay. An in vitro enzyme assay that detects ADP turnover that is directly proportional to AMPK activity. This uses naive AMPK that is activated during the assay with MK-8722. Conditions: 30 µM. The experiment is classed as functional.

For experiment [4], the target named is Sialic acid-binding Ig-like lectin 9 (Homo sapiens) (UniProt Q9Y336). The experiment can be described thus: Hs-Siglec9 ALPHAscreen SOP 20170721. Conditions: 10 µM. (Bead proximity is the source of the signal in Alpha formats.)
Chain of Sialic acid-binding Ig-like lectin 9 (Homo sapiens) (Q9Y336 whole entry): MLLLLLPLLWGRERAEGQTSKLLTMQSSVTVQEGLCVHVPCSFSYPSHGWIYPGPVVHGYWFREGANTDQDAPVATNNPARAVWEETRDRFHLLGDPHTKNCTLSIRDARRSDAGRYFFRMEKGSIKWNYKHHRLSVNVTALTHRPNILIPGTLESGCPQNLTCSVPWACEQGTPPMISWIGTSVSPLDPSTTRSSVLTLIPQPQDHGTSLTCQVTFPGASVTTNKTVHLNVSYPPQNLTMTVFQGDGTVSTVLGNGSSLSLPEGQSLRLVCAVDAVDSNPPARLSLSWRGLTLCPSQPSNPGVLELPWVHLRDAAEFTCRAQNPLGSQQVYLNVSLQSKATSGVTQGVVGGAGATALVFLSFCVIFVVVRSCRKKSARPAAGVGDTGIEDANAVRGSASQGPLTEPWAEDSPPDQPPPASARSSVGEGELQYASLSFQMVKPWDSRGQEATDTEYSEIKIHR
The test system of experiment [5] is Trypanosoma cruzi. The experiment can be described thus: Trypanosoma cruzi phosphomannomutase and mannose-1-phosphate guanylyltransferase assay. It counts as functional. Conditions: 10 µM.
Experiment [6] concerns the target T2, Arginase-2, mitochondrial (Homo sapiens) (UniProt P78540).
T2 sequence (whole entry): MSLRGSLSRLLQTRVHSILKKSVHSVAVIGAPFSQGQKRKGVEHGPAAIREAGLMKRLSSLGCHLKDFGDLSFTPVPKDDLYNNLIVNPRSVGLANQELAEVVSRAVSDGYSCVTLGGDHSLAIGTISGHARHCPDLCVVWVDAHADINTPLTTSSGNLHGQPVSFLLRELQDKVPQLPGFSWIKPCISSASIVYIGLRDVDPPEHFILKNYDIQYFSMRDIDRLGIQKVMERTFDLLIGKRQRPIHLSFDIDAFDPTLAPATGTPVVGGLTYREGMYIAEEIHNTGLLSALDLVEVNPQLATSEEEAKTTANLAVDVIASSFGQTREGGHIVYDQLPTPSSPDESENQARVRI
The experiment can be described thus: in vitro enzyme assay to detect the production of urea directly proportional to the activity of Arginase II. Further: in the data most compounds retested in dose-response had high values. The experiment is classed as functional. The following applies: 33.3 µM.

Experiment [7] addresses T3, Proteasome subunit beta (Trypanosoma cruzi) (UniProt O96673).
T3 sequence (whole entry): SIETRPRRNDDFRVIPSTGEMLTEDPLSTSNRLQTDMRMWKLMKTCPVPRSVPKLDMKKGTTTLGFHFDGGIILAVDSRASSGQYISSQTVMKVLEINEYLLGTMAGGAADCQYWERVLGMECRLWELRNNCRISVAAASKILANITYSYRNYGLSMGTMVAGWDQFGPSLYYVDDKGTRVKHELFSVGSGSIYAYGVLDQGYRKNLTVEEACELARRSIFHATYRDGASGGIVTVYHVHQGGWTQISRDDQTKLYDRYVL
The experiment can be described thus: Trypanosoma cruzi proteasome chymotrypsin-like activity (TcProtChymo) assay. Further: in the data most compounds retested in dose-response had high values. The experiment is classed as functional. The following applies: 9.37 µM.

For experiment [8], the species on record is Homo sapiens. The experiment can be described thus: To identify inhibition of the IFN signalling (Jak-Stat) pathway via expression of an eGFP reporter gene under the control of an IFN-stimulated response element (ISRE) containing MxA promoter. The following applies: 30 µM. The experiment is classed as functional. On the technique in general: A reporter such as luciferase makes a cellular process visible.

The target in experiment [9] is T4, Tyrosyl-tRNA synthetase, putative (Trypanosoma cruzi (strain CL Brener)) (UniProt Q4DSP6).
T4 sequence (whole entry): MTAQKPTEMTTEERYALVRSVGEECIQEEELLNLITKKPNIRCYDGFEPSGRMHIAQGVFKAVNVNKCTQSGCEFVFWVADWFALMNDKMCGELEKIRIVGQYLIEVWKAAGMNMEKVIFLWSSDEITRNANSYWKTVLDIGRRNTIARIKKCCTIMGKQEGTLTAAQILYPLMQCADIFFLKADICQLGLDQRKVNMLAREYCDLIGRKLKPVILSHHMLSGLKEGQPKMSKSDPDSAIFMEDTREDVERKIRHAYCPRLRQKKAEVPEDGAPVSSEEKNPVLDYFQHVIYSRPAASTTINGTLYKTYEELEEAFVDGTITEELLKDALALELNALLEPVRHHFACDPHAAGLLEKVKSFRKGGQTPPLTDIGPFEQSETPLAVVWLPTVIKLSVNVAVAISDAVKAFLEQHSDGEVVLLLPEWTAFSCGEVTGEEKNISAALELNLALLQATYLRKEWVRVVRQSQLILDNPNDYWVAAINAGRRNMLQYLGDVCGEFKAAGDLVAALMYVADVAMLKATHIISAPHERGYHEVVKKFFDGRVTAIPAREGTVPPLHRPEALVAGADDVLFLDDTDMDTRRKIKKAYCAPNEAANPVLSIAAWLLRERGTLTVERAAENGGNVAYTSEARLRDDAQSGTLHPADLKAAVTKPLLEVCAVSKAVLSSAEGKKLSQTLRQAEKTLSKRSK
The experiment can be described thus: Trypanosoma cruzi tyrosyl tRNA synthetase (TcYRS) _High Tyrosine SOP. Further: in the data most compounds retested in dose-response had high values. It counts as functional. The following applies: 30 µM.

Experiment [10] addresses T4, Tyrosyl-tRNA synthetase, putative (Trypanosoma cruzi (strain CL Brener)). The experiment can be described thus: Trypanosoma cruzi tyrosyl tRNA synthetase (TcYRS) SOP. It counts as functional. The following applies: 30 µM.
For experiment [11], the target named is Chromo domain-containing protein 1 (Saccharomyces cerevisiae (strain ATCC 204508 / S288c) (Baker's yeast)) (UniProt P32657). The experiment can be described thus: ScCHD-1 Enzyme Inhibition Assay. Further: in the data most compounds retested in dose-response had high values. The experiment is classed as functional. Conditions: 30 µM.
Chain of Chromo domain-containing protein 1 (Saccharomyces cerevisiae (strain ATCC 204508 / S288c) (Baker's yeast)) (P32657 whole entry, the tested form may be a part): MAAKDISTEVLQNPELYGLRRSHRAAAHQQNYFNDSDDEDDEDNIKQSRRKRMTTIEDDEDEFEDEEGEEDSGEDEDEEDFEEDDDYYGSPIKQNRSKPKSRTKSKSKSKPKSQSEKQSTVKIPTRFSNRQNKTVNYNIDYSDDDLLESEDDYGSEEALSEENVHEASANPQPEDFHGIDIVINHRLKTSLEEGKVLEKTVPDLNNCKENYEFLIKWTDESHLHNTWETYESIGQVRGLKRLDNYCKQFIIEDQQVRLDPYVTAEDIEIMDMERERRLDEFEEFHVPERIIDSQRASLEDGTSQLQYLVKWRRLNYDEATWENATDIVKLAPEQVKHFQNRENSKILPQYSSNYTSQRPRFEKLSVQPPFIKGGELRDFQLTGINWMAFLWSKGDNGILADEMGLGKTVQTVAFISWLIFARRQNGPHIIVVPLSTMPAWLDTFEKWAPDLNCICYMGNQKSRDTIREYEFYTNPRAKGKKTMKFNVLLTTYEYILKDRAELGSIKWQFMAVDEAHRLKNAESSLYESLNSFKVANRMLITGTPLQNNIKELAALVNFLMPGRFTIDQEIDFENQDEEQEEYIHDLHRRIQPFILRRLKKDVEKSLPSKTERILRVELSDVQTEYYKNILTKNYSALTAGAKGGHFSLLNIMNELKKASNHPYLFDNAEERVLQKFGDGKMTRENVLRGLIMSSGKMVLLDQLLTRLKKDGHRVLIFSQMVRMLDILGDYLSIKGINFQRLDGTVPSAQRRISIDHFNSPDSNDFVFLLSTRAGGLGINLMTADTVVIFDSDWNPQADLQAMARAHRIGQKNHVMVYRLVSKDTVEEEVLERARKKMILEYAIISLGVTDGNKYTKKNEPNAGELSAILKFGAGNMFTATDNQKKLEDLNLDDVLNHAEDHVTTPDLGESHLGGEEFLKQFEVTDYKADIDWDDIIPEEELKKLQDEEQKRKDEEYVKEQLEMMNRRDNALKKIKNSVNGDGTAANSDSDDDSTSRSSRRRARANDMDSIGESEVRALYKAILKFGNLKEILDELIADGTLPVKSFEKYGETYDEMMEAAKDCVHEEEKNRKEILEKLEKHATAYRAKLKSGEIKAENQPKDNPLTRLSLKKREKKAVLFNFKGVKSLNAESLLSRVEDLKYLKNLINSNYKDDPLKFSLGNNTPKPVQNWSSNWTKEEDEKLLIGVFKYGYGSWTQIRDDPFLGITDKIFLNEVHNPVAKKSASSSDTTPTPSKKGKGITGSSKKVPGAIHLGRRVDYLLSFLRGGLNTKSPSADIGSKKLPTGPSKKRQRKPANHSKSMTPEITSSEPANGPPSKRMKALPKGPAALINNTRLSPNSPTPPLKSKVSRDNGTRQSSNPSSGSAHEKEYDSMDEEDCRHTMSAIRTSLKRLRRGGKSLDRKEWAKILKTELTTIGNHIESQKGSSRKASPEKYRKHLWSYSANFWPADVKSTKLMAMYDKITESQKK

For some of these results: Measured potencies and affinities stand elsewhere.

Regarding `CC(C)(C)c1noc(CN2CCCN(Cc3cccs3)CC2)n1`, the Percent Effect is -4.7% in experiment [1]; 10.4% in experiment [2]; 2.92% in [3]; -6.09% in [4]; -3.75% in [5]; 0.356% in [6]. Further, the Percent Effect in experiment [7] is 1.69%; in experiment [8], 30%; in [9], 6.8%; in experiment [10], 12.2%; in experiment [11], -5.35%.
For the molecule `Cc1nn(C)c2c(NCCCn3cccn3)ncnc12`, the Percent Effect in experiment [1] is -1.47%; in experiment [2] it was 9.33%; in experiment [3], 2.34%; in experiment [4], -1.8%; in [5], 3.34%; in [6] it was -3.35%. The Percent Effect is 21.6% in experiment [7]; -12.4% in [8]; 2.12% in [9]; 15.4% in [10]; -7.78% in [11].
Regarding `CN(CCNC(=O)N1CCN(Cc2ccon2)CC1)C1CCCC1`, the Percent Effect in experiment [1] is -7%; in experiment [2] it was 2.67%; in experiment [3], 3.19%; in experiment [4] it was -0.946%; in experiment [5], 1.85%; in experiment [6], 4.69%. In addition, the Percent Effect in [7] was -2.27%; in experiment [8], 4.26%; in [9] it was 4.92%; in [10], 8.64%; in experiment [11], -1.28%.
In the case of `CC[C@H](C)[C@H](NC(=O)Cc1csc(-c2cccc(Cl)c2)n1)C(=O)O`, the Percent Effect was -3.85% in [1]; 9.33% in [2]; 11.6% in experiment [3]; 11.9% in experiment [4]; 0.982% in experiment [5]; -4.75% in experiment [6]. Further, the Percent Effect in experiment [7] was 12.6%; in experiment [8] it was -8.02%; in [9] it was 4.23%; in experiment [10], 7.69%; in [11], -5.96%.
Consider `Cc1cc(N2CCN(Cc3ccccc3)CC(O)C2)cc(C)n1` (stereo unspecified), for which the Percent Effect is -7.08% in experiment [1]; -2.7% in experiment [2]; 1.17% in experiment [3]; 11.4% in experiment [4]; -1.74% in experiment [5]; -3.81% in experiment [6]. Also, the Percent Effect in [7] was 2.07%; in [8] it was 20.1%; in [9], -0.529%; in [10], 4.88%; in [11], -1.99%.
Consider `CC(C)c1nc(C(=O)N2CCCC(n3cncn3)C2)c[nH]1` (stereo unspecified), for which the Percent Effect in experiment [1] is -4.19%; in experiment [2], 11.4%; in experiment [3], 3.03%; in experiment [4], 3.06%; in experiment [5], -0.308%; in experiment [6], 0.215%. The Percent Effect was 12.9% in [7]; 20.5% in experiment [8]; 4.17% in experiment [9]; 15.2% in experiment [10]; -17% in [11].
On to `c1cnn(CCN2CCOC(Cn3cncn3)C2)c1` (stereo unspecified), for which the Percent Effect is -1.82% in [1]; 17.7% in experiment [2]; -6.27% in experiment [3]; -8.37% in experiment [4]; -0.283% in [5]; 3.8% in experiment [6]. Also, the Percent Effect in experiment [7] was 14.3%; in [8], -0.00724%; in experiment [9] it was 10.3%; in experiment [10], 24.1%; in [11], -9.31%.
In the case of `O=C(c1ccc(-n2cccn2)nc1)N1CCC(Nc2cccnn2)CC1`, the Percent Effect in [1] is -8.1%; in experiment [2] it was 10.4%; in [3] it was 4.61%; in experiment [4] it was 12.7%; in experiment [5], 1.47%; in experiment [6], 0.632%. The Percent Effect in [7] was 12.8%; in experiment [8], 5.75%; in experiment [9], 6.67%; in experiment [10] it was 9.41%; in experiment [11], -8.74%.
`CS(=O)(=O)N1CCN(CC(O)COc2ccc(F)cc2)CC1` (stereo unspecified): the Percent Effect in experiment [1] was -0.431%; in [2], 10.4%; in [3], 2.55%; in [4], -2.66%; in experiment [5] it was -4.02%; in [6], 0.632%. The Percent Effect was 11.4% in experiment [7]; 26.8% in [8]; 2.86% in [9]; 21.2% in experiment [10]; -16.1% in [11].
For the molecule `CC(C)(C)c1n[nH]c(C2CN(C(=O)c3csnn3)CCO2)n1` (stereo unspecified), the Percent Effect was -8.03% in [1]; 18.4% in [2]; -1.35% in experiment [3]; 7.53% in experiment [4]; 7.5% in experiment [5]; 1.18% in experiment [6]. For the same molecule, the Percent Effect in experiment [7] is 2.4%; in experiment [8], 6.98%; in [9], 6.38%; in experiment [10] it was 15.6%; in [11], -19.5%.
In the case of `CCSc1cc(C(=O)NCc2ccccc2O)ccn1`, the Percent Effect is -5.37% in experiment [1]; 0% in [2]; 5.33% in [3]; -0.329% in experiment [4]; 7.05% in experiment [5]; -0.909% in experiment [6]. In addition, the Percent Effect in [7] is 12.2%; in experiment [8], 44.3%; in [9], 3.23%; in [10], 5%; in experiment [11], -5.04%.
